Hit rate of the full screen: of about 76,000 compounds, about 1,900 (2.5%) were called active. Another 5% or so got no clear call; they are omitted. Calls follow the shape of the dose curve; as a rule, active = well fitted inhibition curve with a large enough effect; inconclusive = small, poorly fitted or top-dose-only effect; inactive = flat fitted curve, though single readings scatter. Many of the other results were omitted from the sample, so actives are more common in it than they were.
Target: Luciferin 4-monooxygenase (Photinus pyralis) (UniProt P08659)
Test: Firefly luciferase inhibition profiling of diverse chemical library using quantitative high-throughput screening; also: nearly all actives have a fitted effect of over 65% in size
Conditions: purified P. pyralis luciferase, luminescence, biochemical; series mostly up to 115 µM
Summary of the method: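 Luminescence read by CCD imaging after purified firefly luciferase (10nM final) was added to substrate buffer holding 10uM D-luciferin and 10uM ATP, pH 7.5, pre-dosed with compound.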
Potency is read from the fitted curve at half-maximal effect.

Sequence of Luciferin 4-monooxygenase (Photinus pyralis) (P08659 whole entry, looked up): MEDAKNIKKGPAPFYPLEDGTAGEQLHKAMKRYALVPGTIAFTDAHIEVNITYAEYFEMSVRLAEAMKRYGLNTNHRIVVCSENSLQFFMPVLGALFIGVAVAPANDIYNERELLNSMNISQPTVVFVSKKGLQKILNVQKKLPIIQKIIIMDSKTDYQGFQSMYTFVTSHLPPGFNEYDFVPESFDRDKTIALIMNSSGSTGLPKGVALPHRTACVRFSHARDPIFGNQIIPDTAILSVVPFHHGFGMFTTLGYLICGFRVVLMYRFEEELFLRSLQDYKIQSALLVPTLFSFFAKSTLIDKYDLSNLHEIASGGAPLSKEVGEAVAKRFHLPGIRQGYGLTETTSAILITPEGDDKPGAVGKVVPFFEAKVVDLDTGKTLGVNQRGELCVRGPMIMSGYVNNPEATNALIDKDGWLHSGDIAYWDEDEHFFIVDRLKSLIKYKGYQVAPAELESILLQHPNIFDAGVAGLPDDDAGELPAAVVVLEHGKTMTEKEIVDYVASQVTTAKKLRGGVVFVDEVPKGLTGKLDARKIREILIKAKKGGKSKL

Potency, inactive:
CN(Cc1ccccc1)C(=O)C[C@@H]1CCNC[C@@H]1Cc1cc(-c2ccc(C(C)(C)C)cc2)on1, CN(CCCNC1CCC2(CCNCC2)CC1)c1ccccc1, Cn1cnc(S(=O)(=O)N2CCC(N(C(=O)C3CC3)C3CCOCC3)CC2)c1, COCc1nc(-c2ccc(NC(=O)Cn3nc4c(cc3=O)CCCC4)cc2)n[nH]1, CC[C@H]1CN(C(=O)c2ccc(F)cc2)CC[C@H]1CC(=O)Nc1ccccc1, CC(c1cccc(-c2cnc(C(=O)O)cn2)c1)N1CCCC1 (stereo not given), O=C(NC1CCCN(c2cc(-c3ccccc3)[nH]n2)C1)c1cccc(Cl)c1 (stereo not given), CN1CCCN(c2ccc(C(=O)N3CCC(N4CCOCC4)CC3)cn2)CC1, Cc1cccnc1C(=O)N[C@@H]1CN(c2ncccn2)C[C@H]1CO, Cn1cccc1C(=O)NC1CCN(c2cc(-c3ccccc3)[nH]n2)CC1, COCc1nncn1C1CCN(C(=O)c2ccccc2F)CC1, COc1ccc(F)cc1-c1ncc2c(n1)OCCN(CC1CC1)C2=O, O=C(Nc1ccc(F)cc1)[C@@H]1C[C@@H](c2ccc(F)cc2)N([S+](=O)([O-])c2ccccc2)C1, O=C(Nc1cccc(F)c1)N1CCCC(CN2CCOCC2)CC1 (stereo not given), Cc1ccc(NC(=O)Cn2cccc2-c2nc(-c3ccc4c(c3)OCO4)no2)cc1Cl, COc1ccc(CC(=O)NC2CCCc3c2[nH]c2ccccc32)cc1 (stereo not given), Cc1ccc(C(=O)N2CCC(c3nn(-c4ccccc4)c(=O)[nH]3)CC2)cc1, O=C(c1ccc(F)cc1)N1CCC2(CC1)CCN(Cc1cccs1)c1ccccc1O2, O=C(O)[C@@H]1CN(C(=O)NC2CCCC2)C[C@H]1c1ccccn1, CNC(=O)[C@@H]1CN(C(=O)c2n[nH]c3ccccc23)C[C@H]1c1n[nH]c(C)n1, CCn1cnnc1CC1CCN(C(=O)C2CCN(Cc3nc(-c4cccc(C)c4)oc3C)CC2)CC1, COc1cncc(-c2cccc(COc3ccc4c(cnn4CC[S+](C)(=O)[O-])c3)c2)c1, O=[S+]([O-])(Nc1ccccc1)c1ccc2c(c1)OCCN(CC1CC1)C2, Oc1ccc(-c2ccc(-c3nc(CCc4ccccc4)no3)cn2)cc1, CCCCCCOC(=O)C1=CN(C)S(=O)(=O)N=C1C, CC(C)NC(=O)N1CCC[C@@H](O)[C@H](NC(=O)c2ccc(OCC(N)=O)cc2)C1, O=C(CC1CCCC1)N1CCC(c2nc(C3CCOCC3)no2)CC1, Cc1cn2nc(C(=O)NCc3ccc(F)cc3)cc2c(N2CCCC2)n1, Nc1nc(C2CC(NC(=O)CCc3nc4ccc(F)cc4[nH]3)C2)cc(=O)[nH]1 (stereo not given), COc1ccccc1CN1CCN(C(=O)CCC[C@H]2NC[C@@H]3C[C@H]2CN(Cc2ccccc2)C3)CC1, CC(C)CNC(=O)N1CCCC(c2noc(COc3ccccc3F)n2)C1 (stereo not given), COc1ccc(-c2ccc3ncc(Nc4ccc(C(F)(F)F)cc4)n3n2)cn1, O=C(c1ccncc1)N1CCC(c2cc(-c3ccc(F)cc3)n[nH]2)CC1, CCc1noc(-c2cccn3c(CNC(=O)c4ccncc4)nnc23)n1, CC1=C[C@@H](CN2CCOCC2)[C@H](C(C)C)C[C@H]1Cc1nnc(-c2ccc([N+](=O)[O-])cc2)o1, O=C(Cn1nc(-c2ccccc2)n(-c2ccccc2)c1=O)N1C[C@@H]2C[C@H]1CN2, Cc1cccc(C(=O)N2C[C@@H](F)C[C@H]2C(=O)N2CCCCC2)c1, COc1ccc(C2Cn3cnc(C(=O)N4CCC(C(=O)NC5CCCC5)CC4)c3CO2)cc1 (stereo not given), COCCn1c(CO)nnc1C1CC(NC(=O)c2sc(C)nc2C)C1 (stereo not given), Cc1ccc(-c2cn3c(n2)CO[C@@H](CNS(=O)(=O)c2cccs2)C3)cc1, COc1ccc(F)cc1CN1CCCC(CO)(CC2CC2)C1 (stereo not given), Cn1cc(CC(=O)N2CCCc3ncc(C(N)=O)cc32)c2ccccc21, C[C@H]1CN(C(=O)Nc2ccc(F)cc2)C[C@@H]1c1nc(-c2ccccc2)no1, CN1C(=O)C(CC(=O)N2CCC(C#N)CC2)(Cc2ccccc2)c2ccccc21 (stereo not given), O=C(NC1CC1)[C@@H]1C[C@H](Oc2cccnc2)CN1C(=O)C1CCC1, CN(C)c1cccc(Nc2cc3c(cn2)NCCN(Cc2ccccc2)C3)c1, Cc1ccc(C(=O)Nc2ccc3ncnc(N4CCCCC4)c3c2)s1, CCOc1ccc(Nc2ncncc2-c2nc(-c3ccccc3)no2)cc1, NC(=O)c1cccc(-c2ncc3c(n2)OCCN(c2cccc(C(F)(F)F)c2)C3=O)c1

Potency, active:
CCn1cnnc1CC1CCN(C(=O)c2cc(-c3ccc(F)cc3)nc3ccccc23)CC1 14.1 µM, O=C(NCC1CC1)C1CCN(C(=O)c2ncn3c2COC(c2ccccc2)C3)CC1 (stereo not given) 10 µM, O=C(CCc1ccccc1)NCCn1cccc1-c1nc(-c2ccc3c(c2)OCO3)no1 50.1 µM, Fc1ccccc1CN1CCNc2cc(Nc3cccnc3)ncc2C1 50.1 µM, CN(C)CCN(C)c1ccc(-c2nc(-c3ccccc3F)no2)cn1 15.8 µM, CC#CC(=O)N1CCCC(C(=O)Nc2cccc(-c3cccc(C)c3)c2)C1 (stereo not given) 15.8 µM, Cc1nn(-c2ccc(C(C)C)cc2)c(C)c1[C@@H]1C=C[C@@H](NC(=O)CC2(CC(=O)O)CCCC2)C1 35.5 µM, O=C(NCc1ccc(F)c(Cl)c1)C1CCN(C(=O)c2ncn3c2COC(c2ccccc2)C3)CC1 (stereo not given) 11.2 µM, Cc1nn(-c2ccc(C(C)C)cc2)c(C)c1[C@@H]1C=C[C@@H](NC(=S)NCC(C)C)C1 7.08 µM, COCCc1noc(-c2ccc(NC(C)c3ncccc3C)nc2)n1 (stereo not given) 31.6 µM, CCC(CC)N1CCN(C(=O)c2ccc3c(c2)N(S(C)(=O)=O)CC3)CC1 35.5 µM
